Common to all, as to assay type: functional
Assay [1] deals with Plasmodium falciparum. Description: GSK_TCMDC: Inhibition of Plasmodium falciparum 3D7 in whole red blood cells, using parasite LDH activity as an index of growth. Test compounds present at 2uM.
Assay [2] deals with Plasmodium falciparum. Description: GSK_TCMDC: Inhibition of Plasmodium falciparum Dd2 in whole red blood cells, using parasite LDH activity as an index of growth. Test compounds present at 2uM.
Assay [3] has as its system HepG2. In words: GSK_TCMDC: Percent inhibition of human HepG2 cell line. Test compounds present at 10uM.

A word on the Inhibition: it is the change of the read-out against control, counted positive when it falls. A low value points to a response near the control.

As for `CCN1CCN(c2cc(C)c3cc(NC(=O)c4ccc(N(CC)CC)cc4)ccc3n2)CC1`, the Inhibition in assay [1] was 95%; in assay [2] it was 41%; in assay [3], 38%.
In the case of `Cc1cccc2nc(-c3cccc(-c4ccc(NC(=O)C(C)C(=O)NC(C)C)cc4)c3)[nH]c12` (stereo not given), the Inhibition in assay [1] came out at 85%; in assay [2] it was 26%; in assay [3], 13%.
For `CCCc1ccc(S(=O)(=O)NC2CCN(c3ccnc(Nc4ccc(F)cc4)n3)C2)cc1` (stereo not given), in that order: 95%, 56% and 40%.
The like results for `Cc1[nH]c2ccc(O)cc2c1C1CCN(CCCCCNC(=O)/C=C/c2ccc(Cl)c(Cl)c2)CC1` were, in that order, 100%, 1% and 33%.
In the case of `CCOC(=O)C1=C(C)N=c2sc(=Cc3cc(Cl)ccc3O)c(=O)n2C1c1ccc(OC)cc1` (stereo not given), the Inhibition is reported as 99% in assay [1], 65% in assay [2] and 0% in assay [3].
For `CO/C(=C\C=C\c1cc2cc(Cl)c(Cl)cc2[nH]1)C(=O)NCCCN1CCN(c2cccc(OCC(=O)Nc3ccccc3)c2)CC1`, in that order: 100%, 81% and 49%.
For `CCC(C)NS(=O)(=O)c1ccc2nc(Nc3ccc(C)c(Cl)c3)n(C3CCCCC3)c2c1` (stereo not given), in that order: 99%, 98% and 0%.
The like results for `N#Cc1cccc(CN(Cc2ccc(Cl)c(Cl)c2)S(=O)(=O)c2cccc([N+](=O)[O-])c2)c1` were, in that order, 100%, 73% and 3%.
As to `COc1ccc(-c2cncc(-c3ccc(OC)c(OC)c3)n2)cc1OC.Cl`, the Inhibition came to 95% in assay [1], 90% in assay [2] and 6% in assay [3].
The like results for `C=CCOC(=O)N1CCC(CNCc2cccc(-c3cccc(-c4nc5ccccc5[nH]4)c3)c2)C1.O=C(O)C(F)(F)F` (stereo not given) were, in that order, 100%, 46% and 16%.
Regarding `CC(=O)NC(c1cccs1)c1cc(Cl)c2cccnc2c1O` (stereo not given), the results for the Inhibition in assay [1], in assay [2] and in assay [3] were 94%, 93% and 65%, respectively.
The like results for `COc1ccc2nccc(N3C[C@H]4C[C@@H]3CN4CCNCc3ccc4c(n3)NC(=O)CS4)c2n1.Cl` were, in that order, 99%, 0% and 21%.
In the case of `CCOc1ccc2c(=NN=Cc3ccccn3)cc(C)[nH]c2c1`, the Inhibition is reported as 98% in assay [1], 1% in assay [2] and 19% in assay [3].
For `O=c1ccc(CNc2nc(NCCc3ccccc3)nc3cc(Cl)ccc23)c[nH]1`, in that order: 95%, 78% and 21%.
For `FC(F)(F)c1ccc(N2CCCN(Cc3cccc(-c4ccccc4CNCc4ccc5c(c4)OCO5)c3)CC2)nc1.O=C(O)C(F)(F)F`, in that order: 87%, 11% and 23%.
For `Br.CCCOc1ccc(CCCON2C(N)=NC(N)=NC2(C)C)cc1`, the Inhibition is recorded as 95% in assay [1], 94% in assay [2] and 65% in assay [3].
Turning to `Cc1ccc2[nH]c(C)cc(=NN=Cc3cccc(Cl)c3)c2c1`, the Inhibition worked out at 100% in assay [1], 98% in assay [2] and 12% in assay [3].
For `COc1cccc(CCN(Cc2ccccc2-c2ccc(CNC3CC(C)(C)NC(C)(C)C3)cc2)C(=O)NC2CCCCC2)c1.Cl`, in that order: 100%, 99% and 97%.
The like results for `CCCNC(=O)CN1CN(c2ccccc2)C2(CCN(C(=O)c3ccc(C(C)(C)C)cc3)CC2)C1=O` were, in that order, 99%, 98% and 0%.
For `CNc1cc(-c2ccc3ccnc(N)c3c2)nc(N)n1.O=CO`, in that order: 100%, 81% and 23%.
In the case of `C[C@@H](N)C#Cc1cc2c(Nc3ccc(OCc4cccc(F)c4)c(Cl)c3)ncnc2s1.O=CO`, the Inhibition in assay [1] is listed as 89%; in assay [2], 23%; in assay [3], 17%.
For `COc1ccc(C(=O)CCC(=O)N(Cc2ccc(-c3ccc(CNCCc4ccc(S(C)(=O)=O)cc4)cn3)cc2)C2CCN(Cc3ccccc3)CC2)cc1F.O=C(O)C(F)(F)F`, in that order: 99%, 72% and 20%.
For `Cc1ccccc1CN1CCCN(Cc2ccc(C(=O)Nc3ccc(Cl)cc3)cc2)CC1.O=C(O)C(F)(F)F`, in that order: 93%, 15% and 48%.
Take `CC(Oc1ccc(Cl)cc1)C(=O)Nc1cc(C(F)(F)F)ccc1-n1cncn1` (stereo not given): the results for the Inhibition in assay [1], in assay [2] and in assay [3] were 99%, 98% and 0%, respectively.
For `COc1ccccc1C1CCN(C2CCC(NC(=O)/C=C/c3cc(F)cc(F)c3)CC2)CC1` (stereo not given), in that order: 91%, 15% and 45%.
The like results for `COc1cccc(C2CCN(CCN3CCC(NC(=O)c4ccc(-c5ccc(Cl)cc5)cc4)CC3)CC2)c1` were, in that order, 93%, 42% and 31%.
The like results for `CCN(CC)CCCC(C)Nc1ccnc2ccc(OC)cc12.Cl.O` (stereo not given) were, in that order, 100%, 0% and 7%.
Regarding `O=C(O)C(F)(F)F.OC1CCCN(Cc2ccc(-c3cccc(-c4nc5cc(F)ccc5[nH]4)c3)cc2)C1` (stereo not given), the Inhibition in assay [1] came to 99%; in assay [2], 49%; in assay [3] it was 28%.
For `CC(Cc1ccc(NC(=O)COc2ccc(CC(C)NCCc3cccc(Cl)c3)cc2)cc1)NCCc1cccc(Cl)c1` (stereo not given), in that order: 100%, 98% and 100%.
For `Cl.N#Cc1cccc(C(O)C2CN(CCC3CCCCC3)CCC2(O)c2ccccc2)c1` (stereo not given), in that order: 98%, 100% and 0%.
For `CN(C)CCNC(=O)c1ccc2c(c1)ncn2-c1cc(OCc2ccccc2C(F)(F)F)c(C(N)=O)s1.CN(C)CCNC(=O)c1ccc2ncn(-c3cc(OCc4ccccc4C(F)(F)F)c(C(N)=O)s3)c2c1`, in that order: 90%, 8% and 0%.
Turning to `O=C(Nc1ccc(Cl)c(C(F)(F)F)c1)Nc1ccc(Cl)c(C(F)(F)F)c1`, the Inhibition in assay [1] is given as 94%; in assay [2], 96%; in assay [3], 1%.
The like results for `COc1cc(/C=N/Nc2nc(Nc3ccccc3)nc(Nc3ccccc3)n2)ccc1OCc1ccccc1[N+](=O)[O-]` were, in that order, 98%, 18% and 8%.
For `O=c1[nH]c2c(cc1CNC1CCCCC1)c(-c1ccc(F)cc1)nn2-c1ccccc1`, in that order: 99%, 88% and 8%.
For the compound `CCOc1cccc(C(=O)Nc2ccc(-c3nc4ccccc4[nH]3)cc2)c1`, the Inhibition is reported as 96% in assay [1], 30% in assay [2] and 40% in assay [3].
The like results for `COc1ccc(CCCN2C(=O)C(c3ccccc3)(c3ccccc3)N=C2N)cc1.O=C(O)C(F)(F)F` were, in that order, 94%, 76% and 21%.
`COc1cccc(C2C(C(=O)Nc3ccccc3)=C(C)N=c3sc(=Cc4ccc(O)cc4)c(=O)n32)c1` (stereo not given): the values for the Inhibition in assay [1], in assay [2] and in assay [3] were 97%, 97% and 15%, respectively.
As for `CSc1ccc(CN2CCC(CNC(=O)c3cc(-c4ccccc4F)cs3)C2)cc1.O=C(O)C(F)(F)F` (stereo not given), the Inhibition in assay [1] was 90%; in assay [2], 13%; in assay [3], 32%.
For `Cn1cccc1C(=O)C(=O)Nc1cccc(-c2ccc(-c3nc4cc(C(F)(F)F)ccc4[nH]3)cc2)c1`, in that order: 94%, 27% and 62%.
For `Brc1ccc(C=NNc2nc3ccccc3[nH]2)cc1`, in that order: 100%, 90% and 0%.
For `CCNc1cc(C(=O)N[C@@H](Cc2ccccc2)[C@H](O)CNC23CCC(CC2)C3)cc(N2CCCCS2(=O)=O)c1.Cl`, the Inhibition in assay [1] came out at 97%; in assay [2] it was 99%; in assay [3] it was 22%.
For `O=C(Nc1ccc2c(c1)CN(Cc1ccc(N3CCCC3)o1)CCC2)c1cncs1.O=CO`, in that order: 84%, 37% and 15%.
The like results for `COc1nc2c(CCN3CC[C@H](NCc4ccc5c(c4)NC(=O)CO5)[C@H](O)C3)c(Cl)cnc2cc1F.Cl` were, in that order, 90%, 22% and 21%.
`O=c1ccc(-c2nc3cc(Cl)c(Cl)cc3n2Cc2ccc(Cl)cc2Cl)c[nH]1`: the figures for the Inhibition in assay [1], in assay [2] and in assay [3] were 88%, 67% and 0%, respectively.
For `Cc1nc(N)nc(N)c1Oc1cccc(Cl)c1.O=S(=O)(O)O`, in that order: 94%, 0% and 49%.
For `Cc1c(CNCCCNc2cc(=O)c3ccccc3[nH]2)sc(/C=N/O)c1Br.Cl`, in that order: 82%, 0% and 0%.
As to `COc1ccc2nc3cc(Cl)ccc3c(NCCCCNc3c4ccc(Cl)cc4nc4ccc(OC)cc34)c2c1`, the values for the Inhibition in assay [1], in assay [2] and in assay [3] were 99%, 99% and 20%, respectively.
Take `O=C(Nc1ccc(-c2cccc(-c3nc4cc(F)ccc4[nH]3)c2)cc1)c1cnn2cccnc12`: the figures for the Inhibition in assay [1], in assay [2] and in assay [3] were 98%, 25% and 10%, respectively.
The like results for `O=C(O)C(F)(F)F.OCCN1CCN(Cc2ccc(-c3cccc(-c4nc5cc(F)ccc5[nH]4)c3)cc2)CC1` were, in that order, 100%, 61% and 21%.
The like results for `C[C@H]1CN(Cc2cccc(-c3cc(CNC(=O)c4cccc(CN5CCN(CCOc6ccccc6)CC5)c4)ccc3F)c2)CCN1.O=C(O)C(F)(F)F` were, in that order, 91%, 88% and 59%.
For `COc1ccc2c(c1)CC1CN(CCCCNC(=O)c3ccc(NC(=O)c4cc(Cl)cc(Cl)c4)cc3)CCN1C2` (stereo not given), in that order: 100%, 57% and 7%.
As to `COc1cc(NC(=O)/C=C/c2cc(F)cc(F)c2F)cc(OCCN2CCC3(CC2)OCCO3)c1.O=C(O)C(=O)O`, the Inhibition in assay [1] is given as 98%; in assay [2], 26%; in assay [3], 17%.
For `O=C(Nc1ccsc1)Nc1cccc(-c2cccc(-c3nc4ccccc4[nH]3)c2)c1`, in that order: 100%, 55% and 61%.
For `Cc1cccc(NC(=O)c2cnc(N3CCN(c4ccncc4)CC3)c(Cl)c2)c1.O=C(O)C(F)(F)F`, in that order: 100%, 54% and 36%.
As for `Cl.N=C(N)c1ccc(NC(=O)Cc2nc3cc(C(=N)N)ccc3[nH]2)cc1`, the results for the Inhibition in assay [1], in assay [2] and in assay [3] were 87%, 81% and 4%, respectively.
For `N#Cc1ccc2[nH]c(-c3ccccc3)nc2c1`, in that order: 95%, 1% and 7%.
The like results for `CN1CC[C@@H](Oc2cc(NC(=O)Nc3ccc(Cl)c(C(F)(F)F)c3)ccc2Cl)C1` were, in that order, 100%, 68% and 17%.
The like results for `Cl.N=C(N)Nc1cccc(NC(=O)Nc2cccc(NC(=N)N)c2)c1` were, in that order, 87%, 71% and 0%.
On to `COc1cc(Cc2cnc(N)nc2N)cc(OCc2cccc(C(=O)O)c2)c1OC.Cl`, for which the Inhibition came to 92% in assay [1], 0% in assay [2] and 8% in assay [3].
The like results for `CC(C)(C)c1ccc(CN2CCCCC(NC(=O)c3cc(-c4ccccc4Cl)cs3)C2)cc1.O=C(O)C(F)(F)F` (stereo not given) were, in that order, 100%, 98% and 3%.

These data come from ChEMBL document CHEMBL1157539, “Thousands of chemical starting points for antimalarial lead identification” (Nature, 2010).
